Usually AC50 stands for the concentration giving half of the maximal activity seen.

Several values for one entry are separate records, joined by “and”; a condition that tells them apart may be missing. Equal entries are not always repeated. Results filed as inconclusive are left out. Where a structure was tested more than once in an assay, its records may differ in their call. Activity calls are given as the source filed them. The calls were made as follows, unless noted: active = hit-call score of the fitted dose curve at least 0.9, where 1 is the maximum; inconclusive = response in the unintended direction; inactive = score below 0.9.

Read-out in assay [1]: Cellular tumor antigen p53 (Homo sapiens) (UniProt P04637)
Put plainly: LTEA_HepaRG_TP53: Life Technologies and Expression Analysis (LTEA) Assay for Tumor Protein P53 (TP53) using HepaRG (AID 2283537; active = hit-call score of the fitted dose curve at least 0.9, where 1 is the maximum; inactive = score below 0.9). The note with it: mRNA level, 48 h; actives raise or lower the signal. Summed up: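 Gain or loss of TP53 mRNA signal is scored relative to 0.5% DMSO after 48 h chemical treatment of HepaRG liver cells, tested in duplicate at eight half-log concentrations up to 100 uM.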

Read-out in assay [2]: UDP glucuronosyltransferase (UGT1A1), UGT1A1 (gene 54658)
Nature of the assay: LTEA_HepaRG_UGT1A1: Life Technologies and Expression Analysis (LTEA) Assay for UDP glucuronosyltransferase (UGT1A1) using HepaRG (AID 2283538; active = hit-call score of the fitted dose curve at least 0.9, where 1 is the maximum; inactive = score below 0.9). The settings on record: mRNA level, 48 h; actives raise or lower the signal. The method, boiled down:
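Cells are plated, cultured 48 h, switched to serum-free induction medium, then dosed 48 h at eight concentrations (max 100 uM, 0.5% DMSO). RNA is isolated and UGT1A1 expression measured by qRT-PCR; changes versus DMSO are fitted in both directions.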

Read-out in assay [3]: UDP glucuronosyltransferase (UGT1A6), UGT1A6 (gene 54578)
Put plainly: LTEA_HepaRG_UGT1A6: Life Technologies and Expression Analysis (LTEA) Assay for UDP glucuronosyltransferase (UGT1A6) using HepaRG (AID 2283539; active = hit-call score of the fitted dose curve at least 0.9, where 1 is the maximum; inactive = score below 0.9). The note with it: mRNA level, 48 h; actives raise or lower the signal. The method, boiled down:
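Human HepaRG cells were dosed for 48 h in serum-free induction medium with 0.5% DMSO vehicle, eight-point half-log series from 100 uM, in duplicate. UGT1A6 mRNA was measured by qRT-PCR, normalized to ACTB, GAPDH, POLR2A, and fitted bidirectionally against DMSO.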

Read-out in assay [4]: X-box binding protein 1 (XBP1), XBP1 (gene 7494)
Nature of the assay: LTEA_HepaRG_XBP1: Life Technologies and Expression Analysis (LTEA) Assay for X-box binding protein 1 (XBP1) using HepaRG (AID 2283540; active = hit-call score of the fitted dose curve at least 0.9, where 1 is the maximum; inactive = score below 0.9). The settings on record: mRNA level, 48 h; actives raise or lower the signal. Summed up: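 Differentiated human HepaRG cells in serum-free induction medium were exposed in duplicate for 48 h to eight half-log concentrations up to 100 uM in 0.5% DMSO. XBP1 mRNA was quantified by qRT-PCR, normalised to ACTB, GAPDH and POLR2A, with bidirectional fitting against DMSO.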

Assay [5] in a line: LTEA_HepaRG_LDH_cytotoxicity: Cytotoxicity Assessment in the Life Technologies and Expression Analysis (LTEA) Assay (AID 2283563).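 As to AC50: LDH activity released into spent culture medium as a marker of cell death.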 Summed up:
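Differentiated human HepaRG cells, plated 48 h beforehand, were switched to serum-free induction medium and exposed for 48 h to eight half-log concentrations (top 100 uM) in 0.5% DMSO. LDH was measured in spent medium; activity was fitted relative to DMSO vehicle.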

Assay [6] can be described thus: ATG_XTT_Cytotoxicity: Cytotoxicity Assessment in the Attagene TRANS-FACTORIAL HepG2 Assay (AID 2283584).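 As to AC50: cells exposed to compound for 24 h before reading; active means loss of viability signal versus DMSO baseline.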 Summed up: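 HepG2 human liver cells, transiently transfected with multiple GAL4-UAS reporter units, were dosed and read at 24 h by XTT as cell number. Loss of signal was fitted relative to DMSO negative control baseline.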
The nature of assay [7]: TOX21_p53_BLA_p2_viability: Viability Assessment in the Tox21 HCT-116 p53 Agonism Beta-lactamase Assay, Phase 2 (AID 2283591).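 Also: compound exposure lasted 16 h at 37 °C; actives lower the ATP signal meaning cytotoxicity.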 The method, boiled down: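 HCT116 p53-bla cells, 4000/well, dosed after 5 h plating (217-fold dilution of DMSO stocks) and incubated 16 h at 37C. Viability taken as cellular ATP by CellTiter-Glo luminescence after 30 min RT; signal loss marks cytotoxicity.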

Assay [8] concerns the target Cellular tumor antigen p53 (Homo sapiens) (UniProt P04637). Put plainly: TOX21_p53_BLA_p2_ratio: Tox21 HCT-116 p53 Agonism Beta-lactamase Assay, Ratio, Phase 2 (AID 2283592). The method, boiled down:
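Ratio endpoint: beta-lactamase cleavage of CCF4-AM, blue (460 nm) over green (530 nm). HCT116 reporter line; 16 h treatment, 37C; substrate 2 h RT.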

The target is the same in assay [9]. Nature of the assay: TOX21_p53_BLA_p3_ratio: Tox21 HCT-116 p53 Agonism Beta-lactamase Assay, Ratio, Phase 3 (AID 2283596). Summed up:
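Cells were seeded at 4000/well, rested 5 h at 37C, then dosed with DMSO compound solutions (217-fold dilution) for 16 h. CCF4-AM substrate was loaded for 2 h at room temperature, and the 460/530 nm emission ratio was fitted for gain of signal versus DMSO.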

Assay [10] is described as follows: TOX21_p53_BLA_p3_viability: Viability Assessment in the Tox21 HCT-116 p53 Agonism Beta-lactamase Assay, Phase 3 (AID 2283593).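 Also: cells exposed to compound for 16 h before reading.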 The method, boiled down: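 HCT116 cells, 4000/well, dosed 5 h after plating by pin transfer (217-fold dilution from DMSO stock) and incubated 16 h at 37C, 5% CO2. Viability read as ATP luminescence with CellTiter-Glo after 30 min at room temperature.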

Sequence of Cellular tumor antigen p53 (Homo sapiens) (P04637 whole entry, looked up): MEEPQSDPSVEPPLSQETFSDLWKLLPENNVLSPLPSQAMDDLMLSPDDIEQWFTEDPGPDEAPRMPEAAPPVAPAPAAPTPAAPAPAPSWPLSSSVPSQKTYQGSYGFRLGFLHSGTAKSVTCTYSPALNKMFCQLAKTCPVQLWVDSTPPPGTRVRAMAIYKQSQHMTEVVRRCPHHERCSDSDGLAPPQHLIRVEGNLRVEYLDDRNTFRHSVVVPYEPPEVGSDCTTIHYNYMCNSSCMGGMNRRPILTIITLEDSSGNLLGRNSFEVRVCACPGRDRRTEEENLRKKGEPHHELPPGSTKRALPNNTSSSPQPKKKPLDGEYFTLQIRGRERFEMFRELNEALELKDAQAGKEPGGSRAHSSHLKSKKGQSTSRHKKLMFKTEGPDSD

Consider `CCOC(=O)CCC(=O)OCC`, for which the outcome in [1], in assay [2], in [3], in assay [4], in [5] and in [6] was inactive. Besides, the result in [7], in assay [8] and in assay [9] was inactive.

On to `CCCCCCCCCCCCCCCCCC(=O)O`, for which the molecule was called inactive in [1], in assay [2], in [3], in assay [4], in assay [5] and in assay [6].

On to `Cc1nc(C)nc(N2C[C@@H](C)N(c3ccnc([C@@H](C)O)n3)[C@@H](C)C2)n1`, for which the molecule was called inactive in assay [1], in assay [2], in assay [3], in [4], in assay [5] and in assay [7]. Further, the result in assay [8] and in assay [10] was inactive.

On to `Cc1ccccc1Cl`, for which the call in [1], in assay [2], in assay [3], in [4], in assay [5] and in assay [6] was inactive. The molecule was classed as inactive in assay [7], in assay [8] and in assay [10].

Turning to `COCCOCCOC`, the figures for the AC50 in assay [1], in assay [2] and in assay [4] were 0.59 µM (active), 3.2 µM (active) and 1.16 µM (active), respectively. Also, the molecule was classed as inactive in [3], in assay [5], in [6], in [7], in [8] and in assay [9].

Turning to `COc1cc(-c2nc(NC(=O)c3cc4cc(C)cc(C)c4n3CC(=O)O)sc2CCC2CCCCC2)c(OC)cc1Cl`, the AC50 was 24.6 µM (active) in assay [1]; 7.32 µM (active) in assay [2]; 7.34 µM (active) in [3]; 19.6 µM (active) in assay [4]; 9.05 µM (active) in assay [5]; 1.65 µM (active) in assay [7]. The AC50 in assay [8] is 2.2 µM (active); in [10] it was 5.1 µM (active).

Take `O=C(N[C@@H](Cc1ccccc1)[C@@H](O)C(=O)N1C[C@@H](O)[C@@H](O)C1)c1cc2cc(Cl)ccc2[nH]1`: the half-maximal activity concentration (AC50) in [1] and in [4] was 50 µM (active) in each case. The outcome in assay [2], in [3], in [5], in assay [7], in [8] and in [10] was inactive.

Take `CCCCOC(=O)CCCCCCCCC(=O)OCCCC`: the molecule was called inactive in assay [1], in assay [2], in assay [3], in assay [4], in assay [5] and in [8]. Also, in [10], the molecule was classed as inactive.

As to `NS(=O)(=O)c1cc2c(cc1Cl)NCNS2(=O)=O`, the result in assay [1], in assay [2], in assay [3], in assay [4], in [5] and in assay [7] was inactive. The result in [8], in assay [10] and in assay [9] was inactive.

Regarding `Oc1ccc2c(c1)OC[C@@H](N1CCC(O)(c3ccc(F)cc3)CC1)[C@H]2O`, the result in [1], in assay [2], in assay [3], in assay [4], in assay [5] and in [8] was inactive. For the same molecule, the outcome in assay [9] was inactive.

For the molecule `Cc1nc(-c2ccc3c(c2)CCN(CCC2CCC(NC(=O)/C=C/c4ccc(F)cc4)CC2)CC3)no1` (stereo unspecified), the molecule was classed as inactive in assay [1], in assay [2], in assay [3], in assay [4], in [6] and in assay [7]. Besides, the outcome in assay [8] was inactive.

As for `CC(=O)OC/C=C(\C)CCC=C(C)C`, the molecule was called inactive in assay [1], in assay [2], in assay [3], in assay [4], in assay [6] and in assay [7]. Also, in assay [8], the result was inactive.

On to `COc1cc(C=O)ccc1O`, for which the molecule was classed as inactive in [1], in [2], in [3], in assay [4], in assay [6] and in assay [7]. For the same molecule, the result in assay [8], in assay [10] and in [9] was inactive.

Turning to `Cc1cccc(Nc2cc(Cl)nc(SCC(=O)O)n2)c1C`, the molecule was called inactive in assay [1], in [3], in assay [4], in assay [5], in assay [8] and in [9]. The AC50 in [2] is 50 µM (active).

Take `Nc1nc(N)c2nc(CNc3ccc(C(=O)N[C@@H](CCC(=O)O)C(=O)O)cc3)cnc2n1`: the molecule was classed as inactive in assay [1], in assay [2], in [3], in assay [4], in assay [6] and in assay [7]. The result in assay [8] and in [9] was inactive. Besides, the concentration at half-maximal activity (AC50) in [7] was 0.0118 µM (active); in [8] it was 0.0308 µM (active); in [10], 0.0381 µM (active); in [9], 0.0688 µM (active).

In the case of `Cc1ccc(N(C)C)cc1`, the result in assay [1], in assay [3], in [4], in [5], in assay [7] and in assay [8] was inactive. Besides, the result in [10] was inactive. Moreover, the AC50 in [2] was 26.6 µM (active).

`C=CCOC(=O)c1ccccc1C(=O)OCC=C`: the molecule was called inactive in [1], in [2], in assay [3], in [4], in assay [6] and in [7]. In addition, the result in assay [8] and in [9] was inactive.

`Cc1oc(-c2ccccc2)nc1CCOc1cccc2c1ccn2CCC(=O)O`: the AC50 in assay [1] was 80.1 µM (active); in [2], 90.9 µM (active); in assay [3], 79.8 µM (active); in [5], 81.4 µM (active); in assay [8], 68.6 µM (active). The molecule was called inactive in assay [4], in [7] and in assay [10].

For `NCC1(Cc2noc(=O)[nH]2)CCCCC1`, the result in assay [1], in assay [2], in assay [4], in assay [5], in assay [8] and in assay [10] was inactive. Besides, the AC50 in assay [3] is 0.226 µM (active).

As to `CCCCC(CC)COC(=O)CC(C(=O)OCC(CC)CCCC)S(=O)(=O)O` (stereo unspecified), the half-maximal activity concentration (AC50) in assay [1] was 50 µM (active); in assay [2], 13.3 µM (active); in assay [3], 79.9 µM (active); in [6] it was 43.8 µM (active); in assay [7] it was 59.8 µM (active) [middle of 4 runs]; in assay [8] it was 77.1 µM (active) and 82.5 µM (active). In [10], the AC50 is 71.8 µM (active) and 65 µM (active) and 42 µM (active). The molecule was classed as inactive in assay [4], in assay [8] and in [10].

For `C1CCC(SSC2CCCCC2)CC1`, the molecule was classed as inactive in assay [1], in assay [2], in assay [3], in [4], in assay [6] and in [7]. The result in assay [8] and in assay [10] was inactive.

Turning to `Cc1ccc(C(C)C)c(O)c1`, the molecule was called inactive in assay [1], in assay [2], in [3], in [4], in assay [6] and in assay [8]. In addition, in assay [10], the call was inactive. Further, the AC50 in assay [7] was 66 µM (active).

For the molecule `CCCCc1ccc2c(n1)[C@@H](c1ccc(OC)cc1C[C@H](C)C(=O)O)[C@H](C(=O)O)[C@H]2c1ccc2c(c1)OCO2`, the result in [1], in assay [2], in assay [3], in [4], in assay [5] and in [7] was inactive. Besides, the result in assay [8] and in assay [10] was inactive.

`Oc1ccc2ccccc2c1N=Nc1ccccc1`: the molecule was called inactive in assay [1], in assay [3], in [6], in assay [7], in assay [8] and in assay [10]. Also, in assay [9], the outcome was inactive. The AC50 was 0.811 µM (active) in assay [2] and 7.84 µM (active) in assay [4].

The values above are taken from PubChem BioAssay (EPA / NIEHS).
